Experimental data published in PubChem BioAssay AID1347076 (National Center for Advancing Translational Sciences (NCATS), 2019).
In all, about 400,000 compounds went through this assay and about 13,000 (3.2%) were called active. Entries that show only a call come without a potency. Not shown: some 18% with an inconclusive outcome. Calls come from the whole dose curve; as a rule, active = well fitted cell-killing curve with a large enough effect; inconclusive = small, poorly fitted or top-dose-only effect, or effect the other way; inactive = flat fitted curve, though single readings scatter. Many of the other results were omitted from the sample, so actives are more common in it than they were.

Assay: qHTS assay for MDR1-selective chemotherapeutics: Primary screen using the drug-selected MDR subline cells KB-V1; note: nearly all actives have a fitted effect of over 60% in size
Details: KB-V1 MDR cells viability, CellTiter-Glo, 72 h; series mostly up to 46.1 µM
Procedure, shortened: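 Potencies derive from concentration-effect curves fitted to normalized luminescence (CellTiter-Glo) of KB-V1 cells treated for 72 h at 37 degrees C in phenol-red-free DMEM containing 10% FBS.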
Potency is the fitted concentration of half-maximal effect.

| SMILES | Potency |
| --- | --- |
| CCOc1cc(C(C(=O)NCC2CCCO2)N(C(=O)Cn2nnc3ccccc32)c2cccc(OC)c2)ccc1O (centres undefined) | inactive |
| COc1ccc(C)cc1S(=O)(=O)N1CCN(S(=O)(=O)c2cc(C(=O)O)ccc2C)CC1 | inactive |
| Cc1nn(Cc2ccc(Cl)cc2)c(Cl)c1/C=N/NC(=O)CNc1ccccc1F | 3.26 µM (active) |
| CCOC(=O)c1c(C)[nH]c(C)c1S(=O)(=O)N1CCCC(C(=O)NCc2ccccc2Cl)C1 (centres undefined) | inactive |
| CCC(C(=O)Nc1c(C)cccc1C)n1c(-c2cc(C)cs2)nc2ccccc21 (centres undefined) | inactive |
| CCOc1cccc(-c2nnc(SCC(=O)NC3CC3)n2C)c1 | inactive |
| CN(Cc1ccccc1)C(=O)c1cn(C)c2ccc(S(=O)(=O)N3CCCCC3)cc2c1=O | inactive |
| COc1ccc(CC(N)c2csc(NC(=O)Cc3ccccc3)n2)cc1 (centres undefined) | inactive |
| CC(Sc1nnc(C2CC2)n1C1CC1)C(=O)Nc1ccc(C(N)=O)cc1 (centres undefined) | inactive |
| Cc1nnc(SC(C)C(=O)c2c[nH]c3ccccc23)n1C1CC1 (centres undefined) | inactive |
| CCCCCCOc1ccc(OC(=O)c2cccnc2)cc1 | inactive |
| CCn1c(/C=C/c2ccc([N+](=O)[O-])o2)nc2ccccc2c1=O | 5.17 µM (active) |
| Cc1nc2ccccc2c(=O)n1NC(=O)c1ccccc1 | inactive |
| COC(=O)c1ccc(C2C(C(=O)Nc3ccccc3)=C(C)Nc3nc4ccccc4n32)cc1 (centres undefined) | inactive |
| O=C(NC1CCCC1)C(c1ccccn1)N(C(=O)c1csnn1)C1CCCC1 (centres undefined) | 20.6 µM (active) |
| Cc1ccc2c(c1)c1c(c(=O)n(-c3ccccc3)c(=O)n1CC(=O)c1ccc(Cl)cc1)n2C | inactive |
| N#Cc1nc(NCc2ccc(Cl)c(Cl)c2)c2ncn(CCCO)c2n1 | inactive |
| CC(C)C[C@H]1CNC(=S)N1C[C@H]1CCCN1C[C@H](Cc1ccc(O)cc1)N1C[C@H](Cc2ccc(O)cc2)N(CC2CCCCC2)C1=S | inactive |
| O=C(C[C@H]1C[C@@H]2c3cc(NC(=O)C4CCC4)ccc3O[C@@H]2[C@H](CO)O1)NC1CCCCC1 | inactive |
| CC1(C(=O)NS(=O)(=O)c2ccc(C#N)cc2)CCN1C(=O)CC1CCCC1 (centres undefined) | inactive |
| O=C(NCCc1ccccc1)c1ccc2c(c1)N(Cc1ccccc1)CCS2 | inactive |
| CCc1c(C)nc(N2CCN(Cc3ccccc3)CC2)[nH]c1=O | inactive |

| SMILES | Potency |
| --- | --- |
| O=C(C1CC1)N1CCN=C1SCc1ccc(Cl)cc1 | inactive |
| FC(F)(F)c1cccc(Nc2ncnc3ccccc23)c1 | 18.4 µM (active) |
| O=c1[nH]c(CCl)nc2cc(-c3ccc(Cl)cc3)sc12 | 16.4 µM (active) |
| Cc1c(C)c(C)c2[nH]c(=S)[nH]c2c1C | 3.66 µM (active) |
| CC(=O)Nc1cnc(-c2ccc(O)cc2C)cn1 | inactive |
| N=c1c2c3c(sc2ncn1N)CCCCC3 | inactive |
| CC(C)(C)C(=O)Nc1ccc(-c2cn3cccnc3n2)cc1 | inactive |
| O=C(NC(C(=O)NCCN1CCOCC1)C12CC3CC(CC(C3)C1)C2)C1CCCCC1 (centres undefined) | 14.6 µM (active) |
| Cn1c(=O)c2c(nc(NCCc3ccccc3)n2Cc2ccccc2Br)n(C)c1=O | inactive |
| Brc1ccc2nc(-c3ccccc3)c(Cc3ccccc3)n2c1 | inactive |
| Cc1cc(O)cc(O)c1C(=O)Cc1cnn(-c2ccccc2)c1 | 16.4 µM (active) |
| COC(=O)[C@@]1(Sc2ccc(C)cc2)CC(=O)N(c2cccc(SC)c2)[C@@H]1c1ccccc1 | 20.6 µM (active) |
| COc1ccc(-n2nnc(-c3nsc(NC(=O)c4ccc(C)c(C)c4)n3)c2C)cc1Cl | inactive |
| COc1cccc(CNC(=O)c2cccnc2Sc2ccc(Cl)cc2)c1 | inactive |
| CCOC(=O)c1ccc(NC(=O)C2CC(=O)N(c3ccc4c(c3)OCCO4)C2)cc1 (centres undefined) | inactive |
| CCc1ccc(S(=O)(=O)Nc2cc3c(C(=O)OCc4ccccc4)c(C)oc3c3ccccc23)cc1 | inactive |
| CN(c1ccccc1)S(=O)(=O)c1ccc(NC(=O)COc2ccccc2)cc1 | inactive |
| CC1CC(=O)Nc2ccccc2N1S(=O)(=O)c1cccs1 (centres undefined) | inactive |
| COCC1CCCCN1C(=O)c1cc(COc2ccc(C)c(C)c2)on1 (centres undefined) | inactive |
| O=C(Nc1ccc2nc(SCC(=O)N3CCc4ccccc43)sc2c1)c1ccccc1F | inactive |
| CCOC(=O)C1CCN(C(=O)c2oc3ccc(S(=O)(=O)N4CCCCCC4)cc3c2C)CC1 | inactive |
| CN(c1ccccc1)S(=O)(=O)c1cc(C(=O)N2CCN(c3ncccn3)CC2)ccc1Cl | 2.91 µM (active) |

| SMILES | Potency |
| --- | --- |
| COc1ccc(S(=O)(=O)NCCCCOc2ccc(Cl)cc2)cc1 | inactive |
| O=C(CNC(=O)c1cc2c(s1)CCC2)Nc1ccccc1Br | 18.4 µM (active) |
| CCC1CCCCN1CCNS(=O)(=O)c1ccc2c(c1)CCN2C(C)=O (centres undefined) | inactive |
| CCN(c1ccccc1)S(=O)(=O)c1ccc(N)cc1 | inactive |
| OC(c1ccc(Cl)c(F)c1)c1ncc(-c2ccccc2Cl)[nH]1 (centres undefined) | inactive |
| CCOc1ccc(S(=O)(=O)N(CC(=O)O)c2ccccc2)cc1 | inactive |
| O=C1CCCc2c1[nH]c1ccc(Br)cc21 | 0.517 µM (active) |
| CC(C)(C)c1ccc(C(=O)C[n+]2cccc3cc(Cl)ccc32)cc1 | inactive |
| C[C@H]1CN([C@@H](C)CO)C(=O)c2cc(-c3cccc(F)c3)cnc2O[C@@H]1CN(C)S(C)(=O)=O | inactive |
| CCOc1ccc(S(=O)(=O)NCCC(=O)NNC(=O)c2ccc(F)cc2)cc1 | inactive |
| CC(C)(C)C(=O)CSc1nc2ccccc2o1 | inactive |
| Cc1ccc(-c2nc3ccccc3[nH]2)cc1N | 10.3 µM (active) |
| Oc1[nH]c2ccccc2c1N=Nc1c(F)c(F)c(F)c(F)c1F | inactive |
| CCCCNS(=O)(=O)CCNCc1ccccc1OC | inactive |
| CCn1c(CNC(=O)c2ccc(OC)c(OC)c2)nnc1SCC(=O)Nc1ccccc1 | inactive |
| C[C@@H]1CC2=C(C(=O)OC(C)(C)O2)[C@@H](C2CC2)O1 | inactive |
| COc1ccc(C(C#N)=C2C=CC(=NO)c3ccccc32)cc1 | 1.3 µM (active) |
| O=C(NCc1ccccn1)[C@@H]1CCCN1C(=O)[C@@H]1CCCN1C(=O)c1ccccc1 | inactive |
| CC1CCC2(CC1)NC(=O)N(CC(=O)NCc1ccco1)C2=O (centres undefined) | inactive |
| Cc1ccc(S(=O)(=O)n2nc(C)c(S(=O)(=O)N3CCCCCC3)c2C)cc1 | inactive |
